Bioassay records as filed in PubChem BioAssay.
A549 viability = A549 cytotoxicity, counter-screen for Nrf2 inhibitors; 390,000 tested, 0.16% active; AID 504648; Potency, µM (highest dose often 46 µM), for the others: at the highest dose activity change, negative = cytotoxicity, actives largely listed as inhibitors; A549 ARE-Fluc cells, CellTiter-Fluor viability, 18-24 h; note: % is set by controls: 0 for no effect and ±100 for the full control effect
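Cytotoxicity counterscreen: CellTiter-Fluor fluorescence was measured in A549 ARE_Fluc cells after 18-24 h of compound exposure in a concentration series. The subsequent BugLite luminescent read reports ARE-luciferase activity.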
Nrf2 inh = blocks Nrf2 signaling. A549 ARE-Fluc reporter, luciferase luminescence, 18-24 h. Potency, µM (highest dose often 46 µM), inactives show at the top dose activity change, negative = inhibition, actives largely listed as inhibitors. 360,000 tested, 2.1% active; note: % is set by controls: 0 for no effect and ±100 for the full control effect; nearly all actives have a fitted effect of over 60% in size
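In this cell-based qHTS, ARE-driven firefly luciferase in A549 cells reports Nrf2 activity; the luminescent signal after BugLite lysis is the measured value, with a prior CellTiter-Fluor read for cell health.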
rTrxR1 inhibitor = rat TrxR1 inhibition. O89049. recombinant rTrxR1, NADPH fluorescence consumption, selenite substrate. Potency, µM (doses to about 114 µM), inactives show top-dose activity change, negative = inhibition, actives largely listed as inhibitors. 390,000 tested, 1% active. AID 588453; note: % is set by controls: 0 for no effect and ±100 for the full control effect; nearly all actives have a fitted effect of over 65% in size
Target sequence (O89049 whole entry, looked up): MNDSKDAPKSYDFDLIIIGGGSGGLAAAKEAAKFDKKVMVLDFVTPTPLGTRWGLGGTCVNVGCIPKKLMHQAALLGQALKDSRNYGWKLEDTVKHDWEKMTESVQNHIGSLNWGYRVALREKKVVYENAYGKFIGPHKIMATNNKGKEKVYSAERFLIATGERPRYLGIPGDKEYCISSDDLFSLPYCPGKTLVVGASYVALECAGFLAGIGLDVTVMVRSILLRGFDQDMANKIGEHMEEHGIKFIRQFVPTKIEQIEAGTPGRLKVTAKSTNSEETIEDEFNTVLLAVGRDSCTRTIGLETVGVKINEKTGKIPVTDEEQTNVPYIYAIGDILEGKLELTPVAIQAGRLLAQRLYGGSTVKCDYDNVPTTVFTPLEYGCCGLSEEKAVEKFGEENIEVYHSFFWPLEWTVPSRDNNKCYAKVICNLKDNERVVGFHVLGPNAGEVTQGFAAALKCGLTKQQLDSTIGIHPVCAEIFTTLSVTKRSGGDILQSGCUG
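Rat TrxR1 (90 nM in the dispensed reagent) was pre-reduced with 400 uM NADPH for 5 min at room temperature, then incubated with compound for 15 min. After 400 uM selenite was added, NADPH fluorescence (Ex 340/Em 450 nm) was followed for 8 min.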
mIDH1 inhibitor = blocks human mutant IDH1 R132H enzyme; O75874; IDH1-R132H enzyme, NADPH consumption, diaphorase/resazurin fluorescence; Potency, µM (series often up to 76.6 µM), inactives show top-dose activity change, negative = inhibition, most hits filed as inhibitors; 390,000 tested, 0.093% active; note: % is set by controls: 0 for no effect and ±100 for the full control effect; nearly all actives have a fitted effect of over 65% in size
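IDH1-R132H (0.5 ug/mL) preincubated 30 min with compound, then NADPH (0.016 mM) and alpha-KG (2 mM) added; 80 min at RT, pH 7.5. Remaining NADPH coupled via diaphorase/resazurin to fluorescence (540/590 nm); concentration-response curves normalized to no-enzyme control.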
Mito fusion yeast = blocks mitochondrial division or promotes mitochondrial fusion; S. cerevisiae fusion-defective mutant growth rescue, CellTiterGlo 48 h; 320,000 tested, 0.23% active; AID 485298; Potency, µM (titrated, usually from 46.1 µM), inactives show at the top dose growth rescue (activation), actives largely listed as activators; note: % of control where 0% means no effect; nearly all actives have a fitted effect of over 45% in size
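Luminescent cell viability in 1536-well qHTS format served as the measure of rescued growth in ts fusion-mutant S. cerevisiae cultured on non-fermentable YPEG for 48 hours at 37C.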
TrxR1 substrate = substrates of rat thioredoxin reductase 1. O89049. purified TrxR1 substrate turnover, NADPH consumption readout. Potency, µM (titrated, usually from 114 µM), for inactives: at the highest dose activity change, negative = substrate turnover. 390,000 tested, 0.01% active. AID 588456; note: % is set by controls: 0 for no effect and ±100 for the full control effect; nearly all actives have a fitted effect of over 50% in size
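Rat TrxR1, dispensed at 90 nM, was prereduced with 400 uM NADPH (final) for 5 min at ~22 deg C, then incubated with compound 15 min before 400 uM selenite. A first-read NADPH fluorescence drop versus no-compound background flagged substrates.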
The depositor's hits bear a star; [ ] = dose if it differs, or a comment. An excerpt weighted towards active compounds, which were near 3.1% of everything screened. Calls come from the whole dose curve; as a rule, active = well fitted curve in the direction sought with a large enough effect; inconclusive = small, poorly fitted or top-dose-only effect, or another doubt; inactive = no such curve, though single readings can be large; an effect the other way counts as inactive or inconclusive. Potency is the fitted concentration of half-maximal effect.

Results for Cc1ccc(NC(=O)CN(Cc2ccccc2)S(=O)(=O)c2ccc3nc(C)sc3c2)c(C)c1 ?
A549 viability: -0.5%; Nrf2 inh: 17.4%; rTrxR1 inhibitor: 12.1%[57.1 µM]; mIDH1 inhibitor: -28.5%; TrxR1 substrate: 1.0%[57.1 µM]

Results for CCCCOc1cccc(C(=O)N(Cc2ccc(C)o2)c2ccccn2)c1 ?
A549 viability: -23.3%; Nrf2 inh: 14.6µM*; rTrxR1 inhibitor: 9.4%; mIDH1 inhibitor: 3.6%; TrxR1 substrate: 0.8%

How did O=C(CCCN1C(=O)/C(=C/c2ccccc2Cl)SC1=S)NNC(=O)c1ccccc1Cl do in these assays?
A549 viability: -10.1%; Nrf2 inh: 18.4µM*; rTrxR1 inhibitor: 8.1%[57.1 µM]; mIDH1 inhibitor: -0.4%; Mito fusion yeast: 2.3%; TrxR1 substrate: -5.4%[57.1 µM]

How did Cc1ccc2c(c1)ncc[n+]2CC(=O)c1ccc(F)cc1 do in these assays?
rTrxR1 inhibitor: -7.6%; TrxR1 substrate: -0.4%

How did CCCC(NC(=O)CCl)c1ccccc1 (centres undefined) do in these assays?
A549 viability: -18.2%; Nrf2 inh: inconclusive; rTrxR1 inhibitor: inconclusive; mIDH1 inhibitor: -2.3%; Mito fusion yeast: -2.6%; TrxR1 substrate: -9.4%

How did COc1ccc(NC(=O)CCN2CCN(CCO)CC2)c(OC)c1 do in these assays?
A549 viability: 10.6%; Nrf2 inh: 11.8%; rTrxR1 inhibitor: 33.7%; mIDH1 inhibitor: -14.3%; TrxR1 substrate: 10.5%

How did CCOC(=O)C1CCCN(C(=O)c2ccc(CS(=O)(=O)c3ccc(C)cc3)o2)C1 (centres undefined) do in these assays?
A549 viability: 4.1%; Nrf2 inh: 17.3%; rTrxR1 inhibitor: inconclusive; mIDH1 inhibitor: 13.1%; Mito fusion yeast: -1.4%; TrxR1 substrate: 5.2%

What do the screens show for `CC(NC(=O)Cn1ccc2cc(S(=O)(=O)N3CCCCCC3)ccc21)c1ccccc1` (centres undefined)?
A549 viability: inconclusive; Nrf2 inh: inconclusive; rTrxR1 inhibitor: 22.9%; mIDH1 inhibitor: -3.5%; TrxR1 substrate: -1.1%

How did Cc1cc(C)c2c(c1)[C@@H]1C=CC[C@@H]1[C@H](c1ccc(S(=O)(=O)N3CCOCC3)cc1)N2 do in these assays?
A549 viability: -1.2%; Nrf2 inh: -7.4%; rTrxR1 inhibitor: 2.82µM*; mIDH1 inhibitor: -1.8%; Mito fusion yeast: 0.9%; TrxR1 substrate: -4.0%

Results for CCCCN(C(C)=O)c1ccc2c(c1)C1CC2CCN1C(=O)OCc1ccccc1 (centres undefined) ?
A549 viability: -10.3%; Nrf2 inh: 23.1µM*; rTrxR1 inhibitor: -7.7%; mIDH1 inhibitor: -5.9%; TrxR1 substrate: 1.5%

Results for COc1ccccc1OCCn1c(C(C)Oc2ccccc2)nc2ccccc21 (centres undefined) ?
A549 viability: inconclusive; Nrf2 inh: inconclusive; rTrxR1 inhibitor: -1.7%; mIDH1 inhibitor: -17.9%; TrxR1 substrate: -13.1%

What do the screens show for `Cc1ccc(S(=O)(=O)CCC(=O)Nc2nc(-c3ccccn3)cs2)cc1`?
A549 viability: -12.0%; Nrf2 inh: 20.6µM*; rTrxR1 inhibitor: -4.0%; mIDH1 inhibitor: 12.3%; Mito fusion yeast: 3.3%; TrxR1 substrate: -3.9%

Results for COc1ccc(NC(=O)C#Cc2ccccc2)cc1OC ?
A549 viability: -7.6%; Nrf2 inh: 8.2µM*; rTrxR1 inhibitor: -8.1%; mIDH1 inhibitor: 3.0%; Mito fusion yeast: -11.3%; TrxR1 substrate: 0.8%

What do the screens show for `CC(C)(C)OC(=O)N1CCC(c2c(C(=O)NCc3ccccc3)cnn2-c2ccccc2)CC1`?
A549 viability: -1.7%; Nrf2 inh: -20.1%; rTrxR1 inhibitor: 20.1%; mIDH1 inhibitor: 16.7%; TrxR1 substrate: -2.1%

What do the screens show for `COc1ccc(-c2nc(SCC(=O)Nc3ccccc3)c(-c3ccc(F)cc3)[nH]2)cc1OC`?
A549 viability: inconclusive; Nrf2 inh: 14.6µM*; rTrxR1 inhibitor: 0.4%; mIDH1 inhibitor: 9.3%; TrxR1 substrate: -1.9%
